The full list was thinned out, with hits kept by preference.
TTR transcr act – TTR transcription activation, primary screen; activation, % at 16.7 µM; SH-SY5Y TTR promoter Gaussia luciferase, luminescence; 100% = recombinant luciferase protein wells; 1.3% of 92,000 active;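 active = activation above the mean of all tested compounds plus 3 SD, cut at about 9.5% in these data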;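 also: cells exposed to compounds for one day before reading; 0% = median of all test compound wells on the plate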
TTR inh HuH7 – counter-screen for TTR activators: TTR transcription inhibitors in HuH7 cells | shares compounds with TTR transcr act | HuH7 TTR promoter-Gaussia luciferase reporter, luminescence | inhibition, % at 16.7 µM | 4% of 1,100 active | AID 1117279;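 active = average inhibition above the solvent-only control wells' mean plus 3 SD, cut at about 15% in these data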;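 also: 0% = cells with DMSO only and 100% = cells with inhibitor control FD; inhibitors lower well luminescence so higher value means more inhibition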
TTR act confirm – human TTR transcription activation, confirmation. AID 1117280. activation, % at 16.7 µM. 1,100 tested, under 10 active. shares compounds with TTR transcr act. SHSY5Y TTR promoter Gaussia luciferase, luminescence; 100% = purified Lucia enzyme wells, no cells;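 active = mean activation above a set limit taken from the earlier primary screen, cut at about 11% in these data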;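 also: 0% = DMSO-treated cells and 100% = recombinant Lucia luciferase without cells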
Numbers without * were called inactive.

SMILES	TTR transcr act	others
O=C(Nc1ccc(Br)c(C(F)(F)F)c1)[C@@H]1CC=C[C@@H]2CCN(CC3CC3)C(=O)[C@@H]21	-1.1
COc1ccc(C(=O)NCc2cccnc2)cc1OC	1.2
CCCS(=O)(=O)N1CCN=C1SCc1cccnc1	14.9*	TTR inh HuH7=-6.6;TTR act confirm=1.4
CC(C)(C)OC(=O)NCCc1nnc(SCc2ccccc2)o1	-2.4
Cc1nn(C(C)C(=O)NCCCN(Cc2ccccc2)C(C)C)c(=O)c2c1sc1ccccc12 (stereo not given)	10.3*	TTR inh HuH7=-15.4;TTR act confirm=1.9
CN(CCc1ccccc1)C(=O)c1cccc(NC(=O)Cc2cccc(NC(=O)C3CCN(C(=O)C4CCCC4)CC3)c2)c1	-0.2
Cc1cc(NC(=O)C2CC2)ncc1NC(=O)c1ccccn1	1.9
Cn1nnc(NC(=S)NC(=O)/C=C/c2ccco2)n1	7.8
CCCC1CCC2(CC1)CCC2OC(=S)NCc1ccc(Cl)cc1 (stereo not given)	1.4
C[C@H](CO)N1C[C@H](C)[C@@H](CN(C)Cc2ccc(Cl)c(Cl)c2)Oc2c(NS(=O)(=O)c3cn(C)cn3)cccc2C1=O	-1.7
CC(C)NC(=O)C1(C)CCCN1C(=O)c1ccccc1Br (stereo not given)	-1.2
O=C(CC1C(=O)NCCN1Cc1ccccc1C(F)(F)F)NC1CCCCCC1 (stereo not given)	10.1*	TTR inh HuH7=-7.4;TTR act confirm=1.7
CNCCCNC(=O)c1ccc(/C=N/O)nc1	-1.4
CNC(=O)c1c(NC(=O)C2=COCCO2)sc(C)c1C	2.4
CC(C)C(=O)Nc1nnc(-c2ccccc2)o1	-1.1
CCn1c2ccc(CC(=O)O)cc2c2cc(CC(=O)O)ccc21	0.4
CCc1cc(C(=O)Nc2cc(S(=O)(=O)N3CCOCC3)ccc2N2CCN(CC)CC2)sc1C	-0.9
COc1ccc2oc(=O)c(C(=O)Nc3ccccc3O)cc2c1	-3.2
CSc1ccccc1C(=O)N1CCc2ccc(NC(=O)c3ccccn3)cc2C1	-2.8
Cc1ccc(S(=O)(=O)NNC(=O)c2sc(NS(=O)(=O)c3ccccc3)nc2C)cc1	0.2
Cc1nc2c(C)cccc2c2c1COC2	-0.8
Cc1ccc(CNC(=O)COC(=O)[C@@H]2CC(O)CN2S(=O)(=O)c2ccc3c(c2)OCCO3)cc1 (stereo not given in full)	3.5
O=C(CCC1CCCC1)N=C1SC2CS(=O)(=O)CC2N1c1ccccc1F (stereo not given)	12.6*	TTR inh HuH7=-2.3;TTR act confirm=-0.9
O=C(O)c1ccc(/C=N/NC(=O)c2ccc(NS(=O)(=O)c3cccs3)cc2)cc1	4.4
Cc1ccccc1NCC(=O)N/N=C/c1ccc[nH]1	16.1*	TTR inh HuH7=-5.7;TTR act confirm=0.3
SMILES	TTR transcr act	others
O=S(=O)(c1ccc(SCCOc2ccc(Cl)cc2)nc1)N1CCCC1	20.8*	TTR inh HuH7=6.6;TTR act confirm=-1.0
CCCS(=O)(=O)C/C(N)=N/OC(=O)c1ccc(Cl)cc1	-1.0
O=C(NCc1cccc(C(F)(F)F)c1)c1csc([C@@H]2C[C@H](O)[C@@H](CO)O2)n1	-1.6
O=C(OCc1ccccc1)[C@H](Cc1ccccc1)NC(=O)[C@@H]1CC=C[C@@H]2CCN(Cc3ccccc3)C(=O)[C@@H]21	-0.3
CC1(C)Oc2ccc3ccc(=O)oc3c2-c2cnoc21	-0.5
Cc1cccc(NCCC(=O)c2ccc([N+](=O)[O-])cc2)c1C	0.3
CCOC(=O)C1=C(CS(=O)(=O)c2ccccc2)NC(=O)NC1c1ccccc1 (stereo not given)	-0.9
CC(Oc1ccccc1)C(=O)N=C1SC2CS(=O)(=O)CC2N1c1ccc(F)cc1 (stereo not given)	-1.7
CCC1(CC)Cc2ccccc2-c2[nH]c(=S)[nH]c(=O)c21	0.8
COCC(=O)Nc1cc(=O)n(C)c(=O)n1C	10.9*	TTR inh HuH7=-1.4;TTR act confirm=-1.0
CC(=O)c1noc(C)c1C(=O)Nc1nccs1	-3.6
N#Cc1ccc(NC(=O)OC2CC3CC2[C@H]2CCCCN2C3)cc1 (stereo not given in full)	1.2
COC(=O)[C@]12C[C@H](CC(=O)N3CCCC3)C(=O)N(Cc3cccc4ccccc34)C1=C[C@H](C(C)(C)C)O[C@@H]2C	-1.8
Cc1ccc(Cc2c(-c3ccccc3)nc3ccc(Br)cn23)cc1	1.3
CCCC1=NN(C(=O)Cc2ccc(OC)c(OC)c2)C(O)(C(F)(F)F)C1 (stereo not given)	-0.6
OCC1OC(c2ccc(OCc3ccccc3)cc2OCc2ccccc2)C(O)C1O (stereo not given)	8.8
O=C(NCc1nc2ccccc2[nH]1)C1=C[C@H](C2CC2)C[C@H](OCCCCO)O1	10.1*	TTR inh HuH7=-26.0;TTR act confirm=0.0
Cc1ccc(/C=C/C2=NN(Cc3ccc(Cl)c(Cl)c3)C(=O)CC2)cc1	13.3*	TTR inh HuH7=6.6;TTR act confirm=0.0
Clc1cccc(-c2nc3ccc(Br)cn3c2Cc2ccccc2)c1	-1.2
COc1ccc([N+](=O)[O-])c(OC)c1C(=O)NC(=O)Nc1nc(C)cc(C)n1	5.9
O=C1CCC[C@H]2C[C@H](NCCc3ccncc3)CC[C@]23CCCN13	-0.7
O=C(CCN1C(=O)COc2ccccc21)N1CCN(c2ccccn2)CC1	-0.8
CCOc1ccc(C(NC(C)=O)c2ccc(OC)c(OC)c2)cc1 (stereo not given)	11.2*	TTR inh HuH7=-5.4;TTR act confirm=0.8
CC(=O)c1c(C)[nH]c(C(=O)OCC(=O)c2c[nH]c3ccccc23)c1C	-1.9
CCc1ccccc1NC(=O)C1CCCN1S(=O)(=O)c1ccc2c(c1)n(C)c(=O)c(=O)n2C (stereo not given)	17.6*	TTR inh HuH7=-14.9;TTR act confirm=-0.1
SMILES	TTR transcr act	others
COCCNS(=O)(=O)c1cc(OC)c(Cl)cc1Cl	1.2
COc1cccc(OC)c1NC(=O)NC(=O)c1c(OC)c(Br)cc([N+](=O)[O-])c1OC	-1.0
CC(=O)Nc1nc(COc2ccccc2)cs1	-0.8
Cc1ccc(S(=O)(=O)N2CC[C@@]3(Cc4ccccc4)Cc4ccccc4C[C@@H]23)cc1	1.3
O=C(CN1CCOCC1)NCCNS(=O)(=O)c1ccccc1	0.1
Cc1c(Cl)cccc1NC(=S)NC(=O)c1ccccc1	8.6
COC(=O)C1OCOC2C(C(=O)OC)OCOC12 (stereo not given)	-0.9
COC(=O)[C@]12C[C@H](CC(=O)NCCC(C)C)C(=O)N(CCc3ccc(OC)c(OC)c3)C1=C[C@H](COCc1ccccc1)O[C@@H]2C	0.4
Cc1ccc(C(C(=O)NC2CCCC2)N(Cc2cccnc2)C(=O)c2snc(C(N)=O)c2N)o1 (stereo not given)	-0.5
COc1ccccc1NS(=O)(=O)c1cc(NC(=O)c2cc(F)c(F)c(F)c2F)ccc1N1CCOCC1	27.4*	TTR inh HuH7=9.0;TTR act confirm=-0.6
Cc1cccc(Oc2ccc(C(=O)NC3CCSC3=O)cn2)c1C (stereo not given)	13.6*	TTR inh HuH7=-1.6;TTR act confirm=-0.7
Cc1ccc(CCNC(=O)C2CCC(CNc3c(N4CCCC4)c(=O)c3=O)CC2)cc1 (stereo not given)	-0.2
C[C@]12C(=O)N(c3cccc(Cl)c3)C(=O)N1[C@@H]1c3ccccc3OC[C@@H]1[C@H]2c1ccccc1	2.9
Cc1ccc2c(c1)N(C(C)C(=O)NCc1ccc3c(c1)OCO3)C(=O)CO2 (stereo not given)	-2.7
Cc1cccc(CN2[C@H](COC(=O)Nc3ccccc3)C=CS2(=O)=O)c1	-0.3
C=CS(=O)(=O)N(Cc1ccc(C)cc1)[C@@H](CO)C(=O)OC	0.1
C[C@@H]1[C@@H](c2ccccc2)OC(O)([C@H](Cc2ccccc2)NC(=O)OC(C)(C)C)CN1C (stereo not given in full)	1.3
COc1cccc(C(O)c2nccn2Cc2ccccc2)c1OC (stereo not given)	1.0
Cn1c(=O)c2c(nc(CN3CCc4ccccc4C3)n2Cc2ccccc2F)n(C)c1=O	0.1

Screening results from PubChem BioAssay.
